The nature of experiment [1]: growth inhibition of DIPG cells – cell-based, MIPE4.0 library, CellTiter-Glo luminescence, qHTS (AID 1347066; cut-off not given, nearly all actives have AC50 up to about 30 µM;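 also: cells exposed to compound for 48 hours before readout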). The note with it: SU-DIPG-VI viability, CellTiter-Glo ATP luminescence.
Experiment [2] is described as follows: JHH-DIPG-1 glioma cell viability, MIPE5.0 library, CellTiter-Glo luminescence, qHTS (AID 1347067; cut-off not given, nearly all actives have AC50 up to about 26 µM;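 also: cells exposed to compound for 48 hours before readout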). The note with it: JHH-DIPG-1 glioma viability, CellTiter-Glo ATP luminescence. (Cellular ATP, detected with luciferase, serves as a proxy for viable cell number.)
The nature of experiment [3]: growth inhibition of DIPG cells – cell-based, MIPE5.0 library, qHTS (AID 1347068; cut-off not given, nearly all actives have IC50 up to about 30 µM). The note with it: SU-DIPG-XXV viability. (qHTS replaces the single test concentration by a dilution series.)
Experiment [4] is described as follows: blockers of cellular phospholipid synthesis – cell-based, LOPAC library, screen 4, primary screen (AID 1347384; call rule not given here). The note with it: animal cells, phospholipid biosynthesis inhibition screen; at 10 µM.
Experiment [5] in a line: MELAS cybrid and Rieske KO viability enhancers – cell-based, MELAS cybrids, Rieske KO mouse fibroblasts, CellTiter-Glo, primary screen (AID 1508586;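 active = mean z-score across replicates of 1.96 or higher in either the MELAS or the Rieske mutant cell line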;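 also: z relative to plate mean and SD of compound and empty wells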). The note with it: low glucose.
Experiment [6] is described as follows: viability loss with induced miR-34 in A549 – imaging, A549 dox-inducible miR-34, nuclei and caspase counts, primary screen (AID 1347080;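 active = compounds whose cell count with miR-34 switched on is under 0.7 times the count with it off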). The note with it: A549 miR-34 inducible, Hoechst nuclei count, 48 h.
Experiment [7] can be described thus: compounds altering HSF1 focus formation in cells – imaging, Selleck Cancer Library (AID 1347162; in the data active = plate-normalised HSF1 focus index below about 0.46). The note with it: human cells, HSF1 nuclear foci imaging, at 10 µM; SSMD: measured here: HSF1 foci SSMD mean; cell count: measured here: cell number; plate-normalised HSF1 focus index: stronger effect = lower value.
The nature of experiment [8]: drug combination growth inhibition, ovarian cancer – cell-based, oncology-focused library, rucaparib conditional, profiling panel (AID 1508598). The note with it: patient-derived ovarian cancer cells, CellTiter-Glo viability, 144 h, stronger effect = lower value.
The mark [9] stands for this setting: MELAS cybrid survival, CellTiter-Glo 48 h, stronger effect = higher value.
[10] abbreviates: Rieske KO mouse fibroblast survival, CellTiter-Glo 72 h.
The mark [11] stands for this setting: stronger effect = lower value, cell number ratio, induced over uninduced.
Setting [12] is: measured here: relative caspase fold change +Dox/-Dox.
The mark [13] stands for this setting: measured here: total cells with miR-34 induction, stronger effect = lower value.
Where [14] appears, read: measured here: total cells without miR-34 induction.

Values joined by “and” are separate entries in the source; they are usually repeats but may differ in a detail not shown here. Equal entries are not always repeated. Inconclusive results are not listed. Active and inactive are the calls of the source.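 The calls were made as follows, unless noted: active = normalized viability below 100% at a tested concentration; inactive = the rest.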 Peptide text beside a SMILES is read from it.

As for `COc1ccc2[nH]cc(CCNC(C)=O)c2c1`, the result in experiment [1], in experiment [2], in experiment [3] and in experiment [4] was inactive. For the same compound, the z-score is -0.429 (inactive) and 0.313 (inactive) and -0.146 (inactive) in experiment [5] (setting [9]); -0.494 and 0.0961 and -0.273 in experiment [5] (setting [10]).

As usually defined, the AC50 is the midpoint of the concentration-response curve, whichever way the signal moves. Take `Clc1ccc(C(c2ccccc2Cl)C(Cl)Cl)cc1` (stereo not given): the AC50 in experiment [1] was 23.5 µM (active); in experiment [2] it was 20.9 µM (active). The fold change was 1.02 (inactive) and 0.901 (inactive) and 0.92 (inactive) in experiment [6] (setting [11]); 1.69 and 0.413 and 1.68 in experiment [6] (setting [12]). In addition, the cell count is 9100 and 8310 and 10700 in experiment [6] (setting [13]); 8890 and 9220 and 11600 in experiment [6] (setting [14]). For the same compound, the result in experiment [4] was inactive. In addition, the z-score in experiment [5] (setting [9]) was -0.255 (inactive) and -0.0992 (inactive); in experiment [5] (setting [10]) it was 0.722 and 0.331.

`Cc1cccc(N(C)C(=S)Oc2ccc3ccccc3c2)c1`: the compound was called inactive in experiment [1] and in experiment [3]. In addition, the fold change was 0.98 (inactive) and 0.897 (inactive) and 0.793 (inactive) in experiment [6] (setting [11]); 1.24 and 1.29 and 1.54 in experiment [6] (setting [12]). The cell count in experiment [6] (setting [13]) is 8090 and 8100 and 9280; in experiment [6] (setting [14]) it was 8260 and 9020 and 11700. Moreover, the z-score in experiment [5] (setting [9]) was -0.305 (inactive) and 0.185 (inactive); in experiment [5] (setting [10]) it was 0.765 and 0.376.

Take `Cc1cn([C@H]2C=C[C@@H](CO)O2)c(=O)[nH]c1=O`: the compound was classed as inactive in experiment [1] and in experiment [4]. Besides, the fold change in experiment [6] (setting [11]) is 0.956 (inactive) and 1.02 (inactive); in experiment [6] (setting [12]) it was 1.47 and 1.86. Also, the cell count was 8230 and 8880 in experiment [6] (setting [13]); 8610 and 8700 in experiment [6] (setting [14]). Besides, the z-score in experiment [5] (setting [9]) was 0.426 (inactive); in experiment [5] (setting [10]) it was -0.562.

As for `COC(=O)[C@H](Cc1ccccc1)NC(=O)[C@@H](N)CC(=O)O` (H-Asp-Phe-OMe), the call in experiment [1] and in experiment [2] was inactive. For the same compound, the fold change in experiment [6] (setting [11]) was 0.869 (inactive); in experiment [6] (setting [12]) it was 2.93. Moreover, the cell count in experiment [6] (setting [13]) came out at 11000; in experiment [6] (setting [14]), 12600.

Broadly, the viability is a read-out of living cells in per cent, often relative to untreated cells. Consider `CCc1c2c(nc3ccc(OC(=O)N4CCC(N5CCCCC5)CC4)cc13)-c1cc3c(c(=O)n1C2)COC(=O)[C@]3(O)CC`, for which, in experiment [1], the compound was called inactive. Further, the AC50 in experiment [2] is 23.5 µM (active). The fold change is 0.732 (inactive) and 1.02 (inactive) and 1.1 (inactive) in experiment [6] (setting [11]); 1.79 and 1.27 and 1.62 in experiment [6] (setting [12]). Moreover, the cell count in experiment [6] (setting [13]) is 1660 and 2170 and 2350; in experiment [6] (setting [14]) it was 2270 and 2120 and 2140; in experiment [7], 7510. Besides, the SSMD in experiment [7] was -0.515. Besides, the plate-normalised HSF1 focus index in experiment [7] was 0.983 (inactive). The z-score in experiment [5] (setting [9]) is -0.914 (inactive) and -2.14 (inactive); in experiment [5] (setting [10]), -0.882 and -1.55. Also, the viability was 118% (inactive) in experiment [8] (at 0.000305 µM, OCI-C5x cells, with rucaparib 10 µM, 100% = cells with rucaparib alone); 117% (inactive) in experiment [8] (at 0.000305 µM, OCI-C5x cells, without rucaparib); 102% (inactive) in experiment [8] (at 0.000305 µM, OCI-P5x cells, with rucaparib 20 µM, 100% = cells with rucaparib alone); 105% (inactive) in experiment [8] (at 0.000305 µM, OCI-P5x cells, without rucaparib); 121% (inactive) in experiment [8] (at 0.00122 µM, OCI-C5x cells, with rucaparib 10 µM, 100% = cells with rucaparib alone); 124% (inactive) in experiment [8] (at 0.00122 µM, OCI-C5x cells, without rucaparib). In addition, the viability in experiment [8] (at 0.00122 µM, OCI-P5x cells, with rucaparib 20 µM, 100% = cells with rucaparib alone) was 104% (inactive); in experiment [8] (at 0.00122 µM, OCI-P5x cells, without rucaparib), 105% (inactive); in experiment [8] (at 0.00488 µM, OCI-C5x cells, with rucaparib 10 µM, 100% = cells with rucaparib alone) it was 107% (inactive); in experiment [8] (at 0.00488 µM, OCI-C5x cells, without rucaparib), 112% (inactive); in experiment [8] (at 0.00488 µM, OCI-P5x cells, with rucaparib 20 µM, 100% = cells with rucaparib alone), 108% (inactive); in experiment [8] (at 0.00488 µM, OCI-P5x cells, without rucaparib) it was 106% (inactive). The viability in experiment [8] (at 0.0195 µM, OCI-C5x cells, with rucaparib 10 µM, 100% = cells with rucaparib alone) was 115% (inactive); in experiment [8] (at 0.0195 µM, OCI-C5x cells, without rucaparib), 124% (inactive); in experiment [8] (at 0.0195 µM, OCI-P5x cells, with rucaparib 20 µM, 100% = cells with rucaparib alone), 101% (inactive); in experiment [8] (at 0.0195 µM, OCI-P5x cells, without rucaparib), 105% (inactive); in experiment [8] (at 0.0781 µM, OCI-C5x cells, with rucaparib 10 µM, 100% = cells with rucaparib alone) it was 115% (inactive); in experiment [8] (at 0.0781 µM, OCI-C5x cells, without rucaparib) it was 109% (inactive). Also, the viability in experiment [8] (at 0.0781 µM, OCI-P5x cells, with rucaparib 20 µM, 100% = cells with rucaparib alone) was 89.3% (active); in experiment [8] (at 0.0781 µM, OCI-P5x cells, without rucaparib), 102% (inactive); in experiment [8] (at 0.313 µM, OCI-C5x cells, with rucaparib 10 µM, 100% = cells with rucaparib alone), 94% (active); in experiment [8] (at 0.313 µM, OCI-C5x cells, without rucaparib) it was 106% (inactive); in experiment [8] (at 0.313 µM, OCI-P5x cells, with rucaparib 20 µM, 100% = cells with rucaparib alone), 81.1% (active); in experiment [8] (at 0.313 µM, OCI-P5x cells, without rucaparib), 89.6% (active). Further, the viability in experiment [8] (at 1.25 µM, OCI-C5x cells, with rucaparib 10 µM, 100% = cells with rucaparib alone) is 70.2% (active); in experiment [8] (at 1.25 µM, OCI-C5x cells, without rucaparib) it was 87% (active); in experiment [8] (at 1.25 µM, OCI-P5x cells, with rucaparib 20 µM, 100% = cells with rucaparib alone), 64.9% (active); in experiment [8] (at 1.25 µM, OCI-P5x cells, without rucaparib), 57.1% (active); in experiment [8] (at 5 µM, OCI-C5x cells, with rucaparib 10 µM, 100% = cells with rucaparib alone) it was 50.5% (active); in experiment [8] (at 5 µM, OCI-C5x cells, without rucaparib), 36.9% (active). For the same compound, the viability was 34.4% (active) in experiment [8] (at 5 µM, OCI-P5x cells, with rucaparib 20 µM, 100% = cells with rucaparib alone) and 21.1% (active) in experiment [8] (at 5 µM, OCI-P5x cells, without rucaparib).
